Laboratory results published in PubChem BioAssay (NCI).
Compounds without any hit were thinned out: in the full panel of roughly 83,000, 20% have a hit.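 For each line, cells grew in 96-well plates with the test compound present at a single concentration for 48 hours.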 The source made the active and inactive calls. The calls were made as follows: active = growth percent below 10; inactive = the rest.

Test system: HL-60(TB) leukemia
Assay: NCI-60 one-dose screen, 48 h (100 = growth as untreated, 0 = no growth, -100 = all killed)
Conditions: 10 µM unless noted

Compound	growth
C=C1CC[C@@H]2[C@](C)(COC(C)=O)[C@H](OC(C)=O)CC[C@@]2(C)[C@@H]1CC(Nc1ccc(S(=O)(=O)Nc2ncccn2)cc1)C1=CCOC1=O (stereo not given in full)	-17.2% (active)
COc1ccc(/C(C)=N/NS(=O)(=O)c2ccc(C)cc2)cc1OC	97.6% (inactive)
O=C(CSc1nc2ccccc2[nH]1)Nc1cccc(Cl)c1	102% (inactive)
O=C(CSCC(=O)N/N=C/c1ccccc1O)N/N=C\c1ccccc1O	-32.8% (active)
COc1cc(/C(C#N)=C/c2nc3c(N4CCOCC4)nc(Cl)nc3n2C)cc(OC)c1OC	-29% (active)
O=C1/C(=C/c2ccccn2)SC(=S)N1N1CCOCC1	97.2% (inactive)
CC(=O)c1nn(-c2ccccc2)/c(=N/N=Cc2cn(-c3ccccc3)nc2-c2cc3ccccc3oc2=O)s1	102% (inactive)
Nc1nc(-c2cc3c(cc2Cl)NC(=O)/C3=C/c2ccccc2)cs1	47% (inactive)
O=C1NC(=Nc2ccc(S(=O)(=O)Nc3nccs3)cc2)S/C1=C\c1coc2ccccc2c1=O	107% (inactive)
CN(C)c1nc(-c2cccs2)n2nc(-c3ccc(Cl)cc3)cc2n1	87.8% (inactive)
N=C(N)c1ccc(OCCSCCOc2ccc(C(=N)N)cc2)cc1	77.9% (inactive)
Cn1ccc(=Nc2ccc(NC(=O)c3ccc(N=c4ccn(C)c5ccc([N+](=O)[O-])cc45)cc3)cc2)cc1	76.7% (inactive)
O=C1C(Cl)=C(Cl)C(Cl)(Cl)C(Cl)C1(Cl)Cl (stereo not given)	77.7% (inactive)
CC(=O)Oc1cccc(S(=O)(=O)n2cc(C(=O)C(=O)Nc3ccncc3)c3ccccc32)c1	56.1% (inactive)
Cc1nnc(NC/C=C/c2ccccc2)s1	98% (inactive)
CC(C)(C)c1ccc(O)c(C2CCCCC2)c1	67.4% (inactive)
COc1ccc(-c2cc(-c3nnc(SC/C(=N\O)c4ccccc4)n3-c3ccccc3)c3ccccc3n2)cc1	94.3% (inactive)
N#C/C(=C\c1ccc(C#N)cc1)C(=O)c1ccccc1	92.7% (inactive)
CCOC(=O)CSc1c([N+](=O)[O-])ncn1C	91.4% (inactive)
O=C(O)CCNS(=O)(=O)c1ccc(-c2ccccc2)cc1	188% (inactive)

Compound	growth
C=C1CC[C@@H]2[C@](C)(COC(C)=O)[C@H](OC(C)=O)CC[C@@]2(C)[C@@H]1CC(Nc1ccc(S(=O)(=O)Nc2nccs2)cc1)C1=CCOC1=O (stereo not given in full)	-20.9% (active)
O=C1O[C@@H](c2ccccc2Cl)[C@@H]2c3cc4c(cc3CCN12)OCO4	92.1% (inactive)
CC(=O)N(C)c1ccc([N+](=O)[O-])cc1	72.8% (inactive)
Clc1nc(Nc2ccccc2)nc(Nc2ccccc2)n1	65.6% (inactive)
CCOC(=O)c1[nH]c(=O)c2c(C)nc(-c3ccccc3)cc2c1O	111% (inactive)
CSc1cccc([N+](=O)[O-])c1	91.7% (inactive)
COc1ccc(N2CCN(S(=O)(=O)c3oc(-c4ccccc4)nc3C#N)CC2)cc1	50.5% (inactive)
COc1cc(-c2ccc(N=Nc3c(O)c(C(=O)Nc4ccccc4OC)cc4ccccc34)c(OC)c2)ccc1N=Nc1c(O)c(C(=O)Nc2ccccc2OC)cc2ccccc12	79.2% (inactive)
CC1(CO)CCCC1NCCNC1CCCC1(C)CO (stereo not given)	95.2% (inactive)
CCOC(=O)c1cnc2ccc(OC)cc2c1Nc1cccc(S(=O)(=O)NC)c1	109% (inactive)
Cc1cc(Nc2cc(N3CCN(C)CC3)nc(/C=C/c3ccccc3)n2)n[nH]1	-29.7% (active)
O=C1Nc2ccccc2/C1=C/c1cn(C[C@@H](O)Cn2c3ccccc3c(=O)c3ccccc32)c2ccccc12	82% (inactive)
CCCCC(=O)Nc1ncc(Cc2ccccc2Cl)s1	-7.94% (active)
NC(N)=Nc1ccc(/C=C2\C=Cc3ccccc32)cc1	61.6% (inactive)
Cc1[nH]c(/C=C/C(=O)c2ccc(C(F)(F)F)c(F)c2)c(C)c1C(=O)NCC(C)C	98.5% (inactive)
CC(C)(C)c1cc(Cl)c(O)c(CNCCO)c1	117% (inactive)
Clc1cccc(Cl)c1Cn1c(-c2cncs2)nc2ccccc21	56.6% (inactive)
Cc1ccccc1-c1nc(C(Cl)Cl)nc2cc(-c3ccccc3)nn12	92% (inactive)
N#Cc1c(-c2ccccc2)nc(SCC(=O)Nc2nc(-c3ccc(Cl)cc3)cs2)[nH]c1=O	96.1% (inactive)
Cc1cc(O)c(C2=NN(c3ccc(S(N)(=O)=O)cc3)C(c3ccc(N(C)C)cc3)C2)c(C)c1Cl (stereo not given)	24.1% (inactive)
